Source: PubChem (National Center for Advancing Translational Sciences (NCATS))
Compounds with a hit are over-represented: about 18% of the library has one in this group of screens.
TDP1 cell CPT: DT40-hTDP1 cell growth loss with CPT; chicken DT40 Tdp1-/-;hTDP1 cells + 20 nM CPT, ATP luminescence, 48 h; Potency, µM (titrated, usually from 46.2 µM), most hits filed as inhibitors; actives 12% (n = 420,000); AID 686979; note: nearly all actives have a fitted effect of over 55% in size
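Chicken DT40 Tdp1-/- cells stably complemented with human TDP1 were seeded at 400 cells/well in medium containing 20 nM camptothecin, exposed to pin-transferred compounds, and grown at 37 °C for at least 48 hr. Viability was read as ATP luminescence.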
PLK1 PBD block: inhibitors of human PLK1 polo-box domain binding; P53350; Plk1 PBD binding of FITC phosphopeptide, fluorescence polarization; Potency, µM, usual class: inhibitors; actives 2.8% (n = 360,000); note: series mostly up to about 57 µM; nearly all actives have a fitted effect of over 65% in size
GCN5L2 inh: blocks human GCN5L2 histone acetyltransferase; Potency, µM (highest dose often 58.9 µM), most hits filed as inhibitors; GCN5L2 HAT assay, ThioGlo1 CoA-SH fluorescence; actives 0.21% (n = 390,000); AID 504327
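GCN5L2 (20 nM) in 50mM HEPES pH 7.5, 0.1mM EDTA, 0.01% Tween-20 preincubated 15 min with compounds at room temperature. Reaction started with H3(1-25) 75uM, acetyl-CoA 70uM, ThioGlo1 50uM; CoA-thiol fluorescence (Ex340/Em540) read at 0 and 20 min.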
VDR inhibitor: inhibitors of human vitamin D receptor | AID 504847 | actives 0.93% (n = 400,000) | VDR-SRC2-3 peptide fluorescence polarization, 2 h | Potency, µM, usual class: inhibitors
Target sequence (P11473 whole entry, looked up): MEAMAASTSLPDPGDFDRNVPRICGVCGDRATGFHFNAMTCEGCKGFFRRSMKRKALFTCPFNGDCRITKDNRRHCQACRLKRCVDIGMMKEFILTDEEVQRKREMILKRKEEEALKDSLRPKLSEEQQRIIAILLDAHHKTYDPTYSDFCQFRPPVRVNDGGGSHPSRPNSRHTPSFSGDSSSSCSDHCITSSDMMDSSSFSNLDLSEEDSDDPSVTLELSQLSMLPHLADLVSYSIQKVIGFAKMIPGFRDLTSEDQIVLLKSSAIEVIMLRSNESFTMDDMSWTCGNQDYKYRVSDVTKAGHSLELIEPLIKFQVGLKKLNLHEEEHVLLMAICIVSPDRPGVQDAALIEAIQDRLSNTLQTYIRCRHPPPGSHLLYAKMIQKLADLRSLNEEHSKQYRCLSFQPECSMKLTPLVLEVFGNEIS
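The screen uses fluorescence polarization to detect compounds that interfere with recruitment of the SRC2-3 coactivator peptide to VDR; plates are read after 2 h at room temperature.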
TDP1 cell noCPT: qHTS for Inhibitors of human tyrosyl-DNA phosphodiesterase 1 (TDP1): qHTS in cells in absence of CPT | DT40 Tdp1-/- hTDP1 cells, no CPT, ATP luminescence, 48 h | Potency, µM (titrated, usually from 46.2 µM), usual class: inhibitors | actives 15% (n = 420,000); note: nearly all actives have a fitted effect of over 55% in size
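A cellular qHTS used chicken DT40 cells lacking endogenous Tdp1 but carrying stably transfected human TDP1. Compounds were applied without camptothecin, and cell growth kinetics were judged by ATP-dependent luminescence after ≥48 hr.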
TDP1 inh: inhibitors of human tyrosyl-DNA phosphodiesterase TDP1. Q9NUW8. recombinant TDP1, AlphaScreen DNA substrate cleavage. Potency, µM (doses to about 130 µM), actives largely listed as inhibitors. actives 0.28% (n = 350,000). AID 485290; note: nearly all actives have a fitted effect of over 40% in size
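E. coli-derived human Tdp1, 1 nM final. Cpd preinc 15 min RT; substrate 15 nM final, 5 min RT; AS bead mix 10 ug/ml final, 10 min RT. Signal loss = tyrosine-FITC cleavage. No-enzyme wells = max signal.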
A number is an active result; – = inactive; ? = inconclusive; · = no result shown; [ ] = dose if it differs, or a comment. Calls come from the whole dose curve; as a rule, active = well fitted curve in the direction sought with a large enough effect; inconclusive = small, poorly fitted or top-dose-only effect, or another doubt; inactive = no such curve, though single readings can be large; an effect the other way counts as inactive or inconclusive.

SMILES	TDP1 cell CPT	PLK1 PBD block	GCN5L2 inh	VDR inhibitor	TDP1 cell noCPT	TDP1 inh
CC1C=Cc2ccccc2N1C(=O)c1ccccc1 (centres undefined)	–	–	–	–	–	–
CC(C)CNC(=O)C1(C)CCCCCN1C(=O)c1cc2ccccc2s1 (centres undefined)	–	–	·	·	?	·
Cc1csc2nc(O)c(C(=O)NCCC3=CCCCC3)c(=O)n12	15µM	–	–	–	7.3µM	–
C[N+](C)(C)CCOP(=O)([O-])OP(=O)(O)OCC1OC(n2ccc(N)nc2=O)C(O)C1O (centres undefined)	–	·	–	–	–	–
COc1ccc(-n2nc(C(=O)NCC(=O)N3CCN(c4ccc(F)cc4)CC3)c3ccccc3c2=O)c(OC)c1	21µM	–	–	–	?	–
Cc1ccc(-n2c(C)cc3c2CCCC3=O)cc1	–	–	–	–	?	–
O=C(Nc1ccccc1C(=O)OCc1cc(=O)n2c3c(sc2n1)CCCC3)c1ccccc1	21µM	·	–	–	?	–
Cc1ccc(S(=O)(=O)N2CCC(=O)N([C@H](COCc3ccc(Cl)cc3)Cc3ccccc3)CC2)cc1	?	–	–	–	?	–
CC(C)(C)c1ccc(OCC2CO2)cc1 (centres undefined)	·	·	·	·	·	–
CCCNC(=O)c1ccc(Cn2c(=O)c3cccn3c3cccnc32)cc1	–	·	–	–	–	–
O=C(N/N=C/c1ccc(OC(=O)c2ccccc2)cc1)c1cccc(O)c1	?	–	–	–	16.4µM	–
O=C(NC1CC1)c1sc2cc(Cl)ccc2c1Cl	?	–	–	–	11.6µM	·
O=S(=O)(c1ccc(NC(=S)NCc2cccnc2)cc1)N1CCCCC1	8.2µM	–	–	–	6.5µM	–
Cc1ccc(CC(=O)Nc2ccccc2N2CCOCC2)cc1C	16µM	–	–	–	?	–
O=P(OC1CCCCC1)(OC1CCCCC1)C(Nc1ccccc1)c1cccnc1 (centres undefined)	?	–	–	–	15µM	·
CC[C@H](C)[C@H](NC(=O)[C@@H](NC(=O)[C@@H](CC(=O)NO)Cc1ccccc1)[C@@H](C)CC)C(=O)O	·	·	–	–	·	–
CCCNC1=CC(=O)CC(C)(C)C1	–	–	–	–	–	–
CC1CC=CC2C1C(=O)N(Cc1ccccc1)C2c1ccc(-c2cc3ccccc3s2)cc1F (centres undefined)	·	·	·	–	·	–
COCCNC(=O)CSc1c2c(nc3ccc(Cl)cc13)CCCC2	16.4µM	–	–	?	?	–
O=C(Nc1cccc(F)c1)C1CCCN(S(=O)(=O)c2cnc[nH]2)C1 (centres undefined)	–	–	–	–	–	–
Cc1nnc(NC(=O)CSc2nnc(CCc3nc4ccccc4[nH]3)n2C)s1	–	–	–	–	–	–
CCC(=O)Nc1cccc(C2=NOC3(C2)C[C@@H](C(N)=O)N(C(=O)c2ccccc2C(=O)c2ccccc2)C3)c1 (some centres undefined)	–	–	–	–	–	–
OC(c1ccc2c(c1)CN(Cc1cccc3nccnc13)CCO2)C1CCCCC1 (centres undefined)	–	·	·	·	–	·
Cc1ccccc1Cn1ccc(NC(=O)c2cnn3c(C(F)(F)F)cc(-c4ccco4)nc23)n1	?	–	–	–	14.6µM	–
COc1cc(OC)c2c(-c3ccccc3)cc(=O)oc2c1C(CCN1CCCC(C)C1)c1ccc2c(c1)OCO2 (centres undefined)	?	–	–	–	23.1µM	–
SMILES	TDP1 cell CPT	PLK1 PBD block	GCN5L2 inh	VDR inhibitor	TDP1 cell noCPT	TDP1 inh
Cn1c(/C(C#N)=C(\O)COc2ccc3ccccc3c2)nc2ccccc21	?	–	–	–	26µM	–
CC1(C)CC(=O)C(=Cc2cn(CCC#N)nc2-c2ccc(F)cc2)C(=O)C1	–	3.4µM	–	?	–	–
Nn1c(C2COc3ccccc3O2)n[nH]c1=S (centres undefined)	?	16.8µM	–	?	?	–
CC(C)=NO[C@@H](C)c1cc(-c2c(C)cc(C)cc2C)no1	·	·	·	·	·	–[21 µM]
O=S(=O)(c1ccc(Cl)c2ccccc12)N1CCCC1	–	–	–	–	0.46µM	–
COCCn1c(=O)c(CCc2ccccc2)nc2cnc(OC)nc21	–	·	–	–	?	·
Cc1ccc(C(=O)Nc2cccc(O)c2)cc1S(=O)(=O)N1CCCCCC1	29.1µM	–	–	–	1.16µM	–
COc1ccc(NS(=O)(=O)c2ccc3c(c2)CCC(=O)N3)cc1	·	·	·	·	·	–
CS(=O)(=O)c1ccc2nc(NC(=O)Nc3ccc(Cl)cc3)sc2c1	?	–	–	–	?	–
Cc1oc(-c2cccc(Br)c2)nc1CN1CCC(C(=O)NCc2ccccc2)CC1	18.4µM	·	–	–	?	–
CCCCN(CC)CCCNC(=O)C1CCN(c2ncnc3c2sc2cccc(F)c23)CC1	18µM	–	–	–	29µM	–
O=C(Nc1ccc(-c2ccc(N3CCCCC3)nn2)cc1)c1ccco1	?	–	–	–	26µM	·
CC(C)c1ccc(NC(=O)C(c2ccc3c(c2)OCO3)N2CCCCC2)cc1 (centres undefined)	18.4µM	–	–	–	23.1µM	–
COc1cccc(CNC(=O)Cc2ccc(NC(=O)N3CCSc4ncccc43)cc2)c1OC	?	·	–	–	?	–
O=C(CN1CCN(c2ccc(O)cc2)CC1)Nc1cc(S(=O)(=O)N2CCCCC2)ccc1Cl	10µM	–	–	–	10µM	–
O=C(N/N=C/c1cccc(OC(=O)c2cccc(Br)c2)c1)c1ccncc1	?	–	–	–	–	–
NC(=O)c1ccc(NC(=O)CCc2nc3ccccc3s2)cc1	–	–	–	–	–	–
Cc1cc(O)c(CN2CCN(c3ccc(F)cc3)CC2)c2oc(=O)cc(C)c12	?	·	?	–	?	–
Cc1cc(SCC(=O)NC2CC2)nc2ccccc12	–	–	–	–	–	–
COc1ccc(CN(C(=O)c2ccc3c(c2)OCCO3)C(C(=O)NC2CCCCC2)c2ccc3ncccc3c2)cc1 (centres undefined)	?	–	–	–	18µM	–
COc1ccc(/C=N/N=C2/NC(=O)C(CC(=O)O)S2)cc1OCc1ccc(Cl)cc1 (centres undefined)	–	–	–	–	–	–
CC(C)c1ccc(NC(=O)CN2C(=O)NC(Cc3c[nH]c4ccccc34)C2=O)cc1 (centres undefined)	?	–	–	–	16µM	–
CC(Sc1nnnn1C1CCCC1)C(=O)Nc1cccc(S(=O)(=O)N2CCOCC2)c1 (centres undefined)	?	–	–	–	?	–
Cc1scc(C(=O)N/N=C/c2ccc(Cl)s2)c1C	?	–	–	–	16.4µM	–
